Screens from PubChem.
Most compounds without a hit are left out; they make up all but 19% or so of the library.
HT1080 IDH1KD tx: qHTS for induction of synthetic lethality in tumor cells producing 2HG: qHTS for the HT-1080-IDH1KD cell line; HT-1080 IDH1 knockdown viability, ATP luminescence, 48 h; Potency, µM (titrated, usually from 46.1 µM), without a hit: at the highest dose activity, negative = toxicity, hits mostly cytotoxic; 360,000 compounds, 2% hits;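 further: potency means the concentration at half of the fitted maximal effect; 0% = DMSO wells and -100% = cell-free medium wells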
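Using the IDH1-knockdown HT-1080 line run in the same batch and compound series as the NT line, viability after 48 h at 37 °C was determined by CellTiter-Glo luminescence and expressed as % activity.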
ELG1 DNA repair: qHTS screen for small molecules that inhibit ELG1-dependent DNA repair in human embryonic kidney (HEK293T) cells expressing luciferase-tagged ELG1. HEK293T ELG1-luciferase reporter, luminescence, 16 h; DNA damage induced by 5-fluorouridine. Potency, µM (doses to about 46.1 µM), for inactives: at the highest dose activity change, negative = inhibition, most hits filed as inhibitors. 330,000 compounds, 2.3% hits; further: potency means the concentration at half of the fitted maximal effect; nearly all actives have a fitted effect of over 55% in size
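Quantitative HTS, concentration-response format. 2,000 cells/well co-treated with 5-fluorouridine and compound, 16 hr in 5% CO2 at 37 °C; ONE-Glo luminescence read after 30 min.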
TDP1 cell noCPT: qHTS for Inhibitors of human tyrosyl-DNA phosphodiesterase 1 (TDP1): qHTS in cells in absence of CPT. Potency, µM (titrated, usually from 46.2 µM), for inactives: at the highest dose activity change, negative = growth inhibition, hits mostly inhibitors. DT40 Tdp1-/- hTDP1 cells, no CPT, ATP luminescence, 48 h. 420,000 compounds, 15% hits; further: potency means the concentration at half of the fitted maximal effect; nearly all actives have a fitted effect of over 55% in size
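Stably hTDP1-transfected Tdp1-null chicken DT40 cells were treated with library compounds minus camptothecin and grown for at least 48 hr at 37 °C, after which cellular ATP was quantified by luminescence.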
IL-1B inflam inh: qHTS for Inhibitors of Inflammasome Signaling: IL-1-beta AlphaLISA Primary Screen. THP-1 LPS/ATP IL-1B secretion, AlphaLISA, 16 h; active compounds read low. activity change, % at 57.5 µM. 360,000 compounds, 4.7% hits. AID 743279, 2014; in the data active means activity change below about -50%; inconclusive means mostly about -30% to -49%
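THP-1 cells pretreated 1 hr with compounds (up to 57.5 uM final), then stimulated with LPS (250 ng/mL final) plus ATP (1.25 mM final); secreted IL-1B measured by AlphaLISA after 16 hr, decreased signal indicating inhibition.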
DT40 TDP1 CPT: qHTS for Inhibitors of human tyrosyl-DNA phosphodiesterase 1 (TDP1): qHTS in cells in presence of CPT; chicken DT40 Tdp1-/-;hTDP1 cells + 20 nM CPT, ATP luminescence, 48 h; Potency, µM (highest dose often 46.2 µM), for inactives: top-dose activity change, negative = growth inhibition, hits mostly inhibitors; 420,000 compounds, 12% hits; further: potency means the concentration at half of the fitted maximal effect; nearly all actives have a fitted effect of over 55% in size
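Cell growth measured by CellTiter-Glo luminescence after a minimum 48 h, 37 C compound exposure with 20 nM CPT in Tdp1-knockout DT40 cells stably expressing hTDP1, seeded 400/well; qHTS titration format.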
HT1080NT lethal: qHTS for induction of synthetic lethality in tumor cells producing 2HG: qHTS for the HT-1080-NT fibrosarcoma cell line; Potency, µM (titrated, usually from 46.1 µM), without a hit: at the top dose activity, negative = less viability, hits mostly cytotoxic; HT-1080-NT fibrosarcoma viability, CellTiter-Glo ATP luminescence, 48 h; 360,000 compounds, 1.6% hits;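 further: NT is the 2HG producing partner of a matched IDH1 knockdown line; potency means the concentration at half of the fitted maximal effect; 0% = DMSO-treated cells and -100% = media-only wells without cells; nearly all actives have a fitted effect of over 55% in size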
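A 48-hour cytotoxicity screen used HT-1080-NT cells plated 2 hours before compound delivery. ATP-based CellTiter-Glo luminescence measured viability, normalized to DMSO and no-cell controls.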
* hit, by the source's call; u = inconclusive; x = not tested or not shown; [ ] = dose if it differs, or a comment. Unless noted, the call rests on the fitted dose curve; in most records, active means well fitted curve in the direction sought with a large enough effect; inconclusive means small, poorly fitted or top-dose-only effect, or another doubt; inactive means no such curve, though single readings can be large; an effect the other way counts as inactive or inconclusive. Unless noted, on the % scale 0 is the no-effect control and ±100 the full control effect.

SMILES | HT1080 IDH1KD tx | ELG1 DNA repair | TDP1 cell noCPT | IL-1B inflam inh | DT40 TDP1 CPT | HT1080NT lethal
Cc1cccnc1C(c1ccc(F)cc1)N(C)C(=O)C1CCN(CCOc2ccc(Cl)cc2Cl)CC1 (stereo unspecified) | -29.0% | x | 20.6µM* | -56.3* | 25.9µM* | u
Cc1noc(C)c1COc1cccc(C(=O)NCc2ccccc2Cl)c1 | -28.5% | u | u | 3.2 | -25.1% | -0.4%
OCC1(Cc2ccccc2)CCN(Cc2cnc(-c3ccc(Cl)cc3)nc2)CC1 | 25.9µM* | 29.0% | 23.1µM* | -94.1* | u | u
CCC1CN(CCNC(=O)C2CCCCN2C)Cc2cc(OC)ccc2O1 (stereo unspecified) | x | x | -7.2% | x | 3.9%[9.04 µM] | x
O=C(CCCn1c(=S)[nH]c2ccccc2c1=O)NCCSCc1ccccc1 | -3.0% | -24.7% | u | -17.1 | 23.1µM* | -0.8%
O=c1oc2ccccc2cc1-c1nc(-c2ccccc2)no1 | 28.8% | u | -16.8% | 0.4 | -10.7% | 11.9%
COc1ccc(N2C(=O)N3[C@H](c4cccc(C)c4)[C@@H]4C(=O)N(Cc5ccccc5)C(=O)[C@@H]4[C@]3(Cc3ccccc3)C2=O)cc1 | 8.6% | -1.7% | 13µM* | 2.7 | 11.6µM* | 6.3%
Cc1ccc(-n2nc3ccc(N)cc3n2)cc1 | -17.8% | u | 1.9% | 24.1 | -19.8% | -21.5%
C/C(Sc1nnc(Cc2ccccc2)o1)=C(\O)c1ccccc1 | 13.1% | x | u | 12.0 | u | 2.5%
CC(C(=O)Nc1ccc(S(=O)(=O)N2CCCC2)cc1)N(C)CC(=O)Nc1cccc(F)c1 (stereo unspecified) | u | -11.4% | u | 0.0 | u | -15.5%
Cc1ccccc1C(=O)N1CCC(C(=O)Nc2ccc(S(=O)(=O)N3CCCC3)cc2)CC1 | -1.9% | u | 18.4µM* | 21.0 | u | -4.3%
Cc1cc(S(=O)(=O)N2CCCOC2CNC(=O)C(=O)NCCCN2CCOCC2)ccc1F (stereo unspecified) | 5.4% | 4.2% | 3.4% | 9.2 | 10.2% | 6.0%
COc1ccc(CN(C)C(C)C(=O)Nc2ccc([N+](=O)[O-])cc2Cl)cc1OC (stereo unspecified) | -14.0% | 9.2µM* | 9.2µM* | 5.1 | 25.9µM* | -11.5%
CC(C)(C)CN1C(N)=NC[C@@H]1Cc1ccccc1 | -6.2% | x | -27.1% | -4.0 | -1.8% | 0.0%
CC1=C(C)/C(=N/OC(=O)c2cccc([N+](=O)[O-])c2)C=CC1=O | 18.4µM* | u | 20.6µM* | -4.4 | 20.6µM* | u
Cc1csc(CN(C)C(=O)CC2C(=O)NCCN2Cc2ccc(F)c(F)c2)n1 (stereo unspecified) | -0.5% | 13.0% | u | -7.8 | -6.8% | 0.0%
CCOc1ccc(NC(=O)CSc2nnc3c(C)cc4ccccc4n23)cc1 | x | x | 0.3% | x | 5.9% | x
O=S(=O)(Nc1ncccn1)c1ccc(NC(=S)N2CCN(c3cccc(C(F)(F)F)c3)CC2)cc1 | -2.4% | x | -15.2% | 8.0 | -1.6% | -16.3%
CCOC(=O)Cc1csc(NC(=O)CSc2nccn2C)n1 | 9.9% | -14.5% | 23.7% | 4.5 | 6.9% | 1.3%
O=C(CCS(=O)(=O)c1ccccc1)Nc1ccc(-c2nc3ccccc3s2)cc1 | -7.1% | u | -5.5% | 21.4 | 11.2% | -2.2%
CCC(C)[C@H]1CNC(=O)C(=O)N1CC1CCCCC1 (stereo partly specified) | 11.3% | x | -18.3% | x | 3.7% | 4.6%
